Source: PubChem
RGS4 inh – human RGS4 inhibition. Transcreener GDP fluorescence polarization, RGS4-accelerated GTP hydrolysis. Potency, µM (highest dose often 114 µM), without a hit: at the top dose activity change, negative = inhibition, usual class: inhibitors. 390,000 tested, 0.039% active. AID 504845; active means well fitted curve in the direction sought with a large enough effect; inconclusive means small, poorly fitted or top-dose-only effect, or another doubt; inactive means no such curve, though single readings can be large; an effect the other way counts as inactive or inconclusive; further: potency means the concentration at half of the fitted maximal effect; on the % scale 0 is the no-effect control and ±100 the full control effect; nearly all actives have a fitted effect of over 75% in size
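MLSMR compounds (23 nl, pin-transferred) preincubated 10 min at room temperature with a 500nM (2x) first reagent, then RGS4 at 900nM (2x) plus Transcreener GDP mix added; fluorescence polarization (620/688 nm) read before and after 90 min at 30 °C.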
Six1-Eya2 inh – blocks human Six1 binding to Eya2. 360,000 tested, 0.56% active. AID 651725. AlphaScreen GST-Six1/His-Eya2 binding, biochemical; active compounds read low. Q15475+O00167. activity change, % (test concentration not listed); further: on the % scale 0 is the no-effect control and ±100 the full control effect
Target sequence (O00167 whole entry, looked up): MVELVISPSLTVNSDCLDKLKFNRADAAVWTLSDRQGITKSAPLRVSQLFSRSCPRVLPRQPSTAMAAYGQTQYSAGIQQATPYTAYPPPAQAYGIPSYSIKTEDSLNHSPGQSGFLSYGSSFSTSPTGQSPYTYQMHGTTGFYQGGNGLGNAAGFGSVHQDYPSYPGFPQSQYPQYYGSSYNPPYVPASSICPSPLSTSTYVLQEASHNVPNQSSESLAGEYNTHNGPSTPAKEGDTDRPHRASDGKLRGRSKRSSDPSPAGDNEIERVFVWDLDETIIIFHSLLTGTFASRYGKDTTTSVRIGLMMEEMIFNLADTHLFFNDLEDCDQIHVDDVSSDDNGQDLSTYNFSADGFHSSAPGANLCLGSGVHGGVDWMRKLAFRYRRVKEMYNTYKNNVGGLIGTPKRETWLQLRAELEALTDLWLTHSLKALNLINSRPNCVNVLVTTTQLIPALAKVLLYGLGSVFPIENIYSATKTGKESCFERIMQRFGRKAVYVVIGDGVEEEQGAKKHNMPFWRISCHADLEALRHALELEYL
Target sequence (Q15475 whole entry, looked up): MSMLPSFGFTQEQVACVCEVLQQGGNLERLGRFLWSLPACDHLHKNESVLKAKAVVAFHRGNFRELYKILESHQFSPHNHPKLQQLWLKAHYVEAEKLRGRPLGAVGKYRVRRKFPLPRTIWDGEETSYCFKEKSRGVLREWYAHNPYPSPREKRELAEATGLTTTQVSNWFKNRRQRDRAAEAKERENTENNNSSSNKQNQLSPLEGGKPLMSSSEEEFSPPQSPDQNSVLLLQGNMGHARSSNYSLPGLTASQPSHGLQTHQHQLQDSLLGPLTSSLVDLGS
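Six1/Eya2 binding was read as AlphaScreen signal after compounds were pinned into GST-Six1 plus His-tagged Eya2 (5X stock 250/500 nM) in pH 8.0 Tris/NaCl/TCEP buffer, beads added, then incubated 1 h, 37 C, dark.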
GRP78 ERSR act – induces the endoplasmic reticulum stress response in human glioma cells. AID 602332. U87-MG GRP78 promoter luciferase reporter, 16 h. 420,000 tested, 0.02% active. Potency, µM, for inactives: top-dose activation, actives largely listed as activators; active means well fitted curve in the direction sought with a large enough effect; inconclusive means small, poorly fitted or top-dose-only effect, or another doubt; inactive means no such curve, though single readings can be large; an effect the other way counts as inactive or inconclusive; further: potency means the concentration at half of the fitted maximal effect; series mostly up to about 76 µM; % of control where 0% means no effect; nearly all actives have a fitted effect of over 35% in size
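Stably transfected U87-MG glioma cells carrying a GRP78-based luciferase sensor; 16 h compound incubation. Luminescence end-point read 10 min after Bright-Glo addition at room temperature.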
CtBP-E1A inh – blocks the CtBP interaction with E1A; AlphaScreen GST-E1A/His-CtBP binding, 1536-well; active compounds read low; activity change, % (concentration not given with the values); 340,000 tested, 0.49% active; AID 651724; further: on the % scale 0 is the no-effect control and ±100 the full control effect
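GST-E1A and His-tagged CtBP (125 nM each as 5X stock) were preincubated with pin-transferred compound for 2 h at 37 °C in the dark, then glutathione donor and nickel acceptor beads were added for 1 h before AlphaScreen reading.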
Akt phos inh – blocks phosphorylation of Akt | AID 651550 | activity change, % for hits at 50 µM | Neuro2A IGF-stimulated pAkt S473 HTRF, 20 min; active compounds read low | 360,000 tested, 0.32% active; in the data active means activity change below about -80%; inconclusive means mostly about -51% to -80%; further: on the % scale 0 is the no-effect control and ±100 the full control effect
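Neuro2A cells in DMEM with 0.5% FBS, overnight at 37 deg C, given compound at single 50 µM final, then IGF (6 nM final) for 20 min at 37 deg C. Lysed; phospho-Akt Ser473 by HTRF after 24 h, 665/615 ratio.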
* hit, by the source's call; i = inactive; ? = inconclusive; . = no result shown; ! = a repeat was not active; [ ] = remark or other dose. An excerpt weighted towards active compounds, which were near 0.88% of everything screened. Unless noted, no stated cut-off is given here; in the data, active means activity change below about -65%; inconclusive means mostly about -30% to -63%; inactive means weaker than that.

SMILES	RGS4 inh	Six1-Eya2 inh	GRP78 ERSR act	CtBP-E1A inh	Akt phos inh
COc1ccc(C(=O)Oc2c(CN3CCOCC3)cc(Cl)c3cccnc23)cc1OC	7%	-11	-5%	-1	i
N#CCSc1nnc2sc3ccccc3n12	3%	-18	1%	-15	i
CCN(CC)c1ccc(/C=C/C2=C3C=CC=CC3NC=C2)cc1 (stereo not given)	.	.	0%	.	.
CC(C)N1[N]C(=C2C=c3cc(O)ccc3=N2)c2c(N)ncnc21	.	.	-6%	.	.
c1ccc2[nH]c3cc4ncnc4cc3nc2c1	-15%	?	8%	-73*	i
Cc1ccsc1C1Cc2c(C(=O)NCc3cccnc3)c(=O)cc(C)n2-c2ccccc2S1 (stereo not given)	.	.	-3%	.	.
C=CC(=O)N1CCCC(Nc2nc(Nc3ccc(N(C)C(=O)CC)cc3C)nc3nc[nH]c23)C1 (stereo not given)	-13%	-67*	-3%	?	i
CC1=Nc2ccccc2/C1=C(/C)c1c(C)[nH]c2ccccc12	.	.	-1%	.	.
CN(N=O)c1ccc(/C=C/c2ccccc2)cc1	.	.	1%	.	.
CCCS(=O)(=O)c1ncc(Cl)c(C(=O)Nc2ccc(S(=O)(=O)Nc3ncccn3)cc2)n1	-35%	-83*	-4%	-77*	i
Cc1c(C(=O)N2CCCC2)sc2ncnc(NCCCN3CCOCC3)c12	.	.	-6%	.	.
N#CCCN(CCC#N)C(=O)c1ccc2c(c1)OCO2	-25%	19	0%	28	-106%*
CP(=O)(COC(=O)c1ccccc1)COC(=O)c1ccccc1	5%	1	-4%	5	i
NC(c1ccccc1)c1csc(Nc2ccccn2)n1 (stereo not given)	.	-89*	-3%	-90*	i
COc1cc(/C=N/NC(=O)c2ccccc2)ccc1O	3%	-1	4%	-13	i
CCOC(=O)CSC1=C(C#N)C(c2ccccc2F)C(C(C)=O)=C(C)N1 (stereo not given)	-53%	12	-4%	13	.
Cc1cc(C)nc(N/C(=N\S(=O)(=O)Cc2ccccc2)Nc2cccc(Cl)c2C)n1	13%	3	-4%	-7	-118%*
C=C[C@H](CC(C)C)N(Cc1ccccc1)S(=O)(=O)N(Cc1ccccc1)[C@H](C=C)CC(C)C	.	.	-4%	.	.
COCCn1c(=S)[nH]c2ncccc2c1=O	-29%	0	-6%	2	-109%*
COc1cc(/C=N/NC(=S)Nc2cccc(C(=O)O)c2)ccc1O	9%	-22	-14%	-27	i
COc1cccc(-c2ccc(O)c(CNCc3cccc(OC)c3OC)c2)n1	.	.	-3%	.	.
COc1ccccc1C(=O)N[C@@H]1c2ccccc2C2(CCN(Cc3c(O)cccc3OC)CC2)[C@H]1O	.	.	-1%	.	.
COC(=O)c1c(OCc2ccccc2)cc(=O)n2c1CCN(Cc1cccc(C)n1)CC2	.	.	-1%	.	.
COc1ccc(OCC(=O)Nc2ccc(Cl)c(-c3nc4ncccc4o3)c2)cc1	-24%	.	-3%	.	.
NC(=S)N/N=C\c1ccc(-c2cccc(Cl)c2Cl)o1	-36%	-15	3%	-12	-122%*
SMILES	RGS4 inh	Six1-Eya2 inh	GRP78 ERSR act	CtBP-E1A inh	Akt phos inh
COC(=O)/C=C/c1ccc2c(c1)S(=O)(=O)N(C1CCCC1)[C@H]2CC(=O)OC	.	.	2%	.	.
C/C(=N\NC(=O)c1ccc(Cl)cc1)c1ccccn1	16%	-90*	-9%	?	i
CN(C)c1ccc(/C=N/NC(=O)CNC(=O)c2ccc3c(c2)OCCO3)cc1	13%[11.4 µM]	-5	-2%	-12	i
O=C(NNc1ccccc1F)c1sccc1Cl	-27%	.	.	.	.
CCCCCCCCCCCCCCCCCCOP(=O)([O-])OC1CC[N+](C)(C)CC1	.	.	-4%	.	.
COc1ccc(/C(=N/Nc2ncnc3ccccc23)C(=O)O)cc1	-10%	-77*	-1%	-69*	i
Clc1ccc(OCc2nc(-c3ccccn3)n[nH]2)cc1	-15%	-92*	4%	-94*	i
Cc1cc(C)n(CCC(=O)N/N=C/c2ccccc2O)n1	-4%	?	-6%	0	i
COc1ccccc1NCCC(=O)OCC(=O)NCc1ccco1	-5%	-7	-3%	-1	-106%*
CC(C)(C)OC(=O)NCCC(=O)N/N=C/c1cccc2cccnc12	2%	?	-5%	-79*	i
COc1cc([N+](=O)[O-])cc(/C=N/NC(=O)c2cc(C)nc3ccccc23)c1O	-18%	-93*	-5%	-83*	i
Cc1ccccc1-n1cc(CNC(=O)CN2Cc3ccccc3OC(C)C2)cn1 (stereo not given)	.	.	-6%	.	.
CCOc1ccccc1N1CCN(C/C=C/c2ccc(N(C)C)cc2)CC1	-8%	-77*	-3%	?	i
CCc1ccc(N2CC(C(=O)N/N=C/c3cc([N+](=O)[O-])ccc3O)CC2=O)cc1 (stereo not given)	8%	-80*	-4%	-88*	i
O=C(N/N=C/c1cc2c3c(c1O)CCCN3CCC2)c1ccccc1O	-33%	-90*	-1%	-66*	i
CC(=O)N1CCC[C@H]1C(=O)N1CCc2c(cnc(C)c2CNC(=O)/C=C/c2cccs2)C1	.	.	-1%	.	.
Cc1c(C(=O)NNC(=S)Nc2cccc(Cl)c2)nnn1-c1ccccc1	-37%	-85*	5%	-2	i
CCOC(=O)c1cnc(Nc2nc3ccccc3o2)nc1CN1CCN(C)CC1	?	-87*	-7%	-85*	i
Cc1cc(N)c2ccccc2[n+]1CCCCCCCCCC[n+]1c(C)cc(N)c2ccccc21	24µM*	.	-6%	.	.
Cc1cc(=O)[nH]c(NN=Cc2c(Cl)cccc2Cl)n1	18%	-3	0%	-2	i
Oc1ccc(C=NNC(=S)Nc2ccccc2)nc1	.	-97*	-5%	-76*	i
COc1cc(=O)n2c(c1C(=O)N(C)Cc1nonc1C)CCN(Cc1ccccc1F)CC2	.	.	-3%	.	.
COc1cc(OC)cc(C(=O)NNC(=O)c2ccccn2)c1	34%	-92*	2%	-90*	i
C[C@@H](C(=O)O)c1ccc(C2CCCCC2)c2ccccc12	.	.	-4%	.	.
COc1ccc(S(=O)(=O)NNC(=O)C(=O)NNc2ccccn2)cc1	1%	-91*	-4%	?	i
CC(=O)c1cccc(NC(=O)COc2ccccc2C(=O)Nc2ccccc2)c1	.	.	-2%	.	.
CC1=C/C(=C(\c2cc(C)c(O)c(Br)c2)c2ccccc2S(=O)(=O)O)C=C(Br)C1=O	?	-92*	-11%	-75*	i
COc1cccc(/C=N/NC(=O)C[n+]2ccccc2)c1O	-19%	-87*	1%	-88*	i
